# Only some compounds are listed: those with a hit (about 2.8% of all), similar ones and a draw of the others.
# CF NFkB inh: inhibitors of PAF-induced NF-kB signaling, primary screen, cell-based, GFP fluorescence, uHTS; KKLEB NF-kB-GFP reporter, GFP fluorescence overnight; inhibition, % at 5 µM; 360,000 tested, 0.86% active; AID 588850, 2011;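 active = at least 50% inhibition at 5 µM, scaled per plate between neutral and stimulator controls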;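 note: PAF is a Pseudomonas aeruginosa culture filtrate used as stimulus; plate controls were PAF-stimulated DMSO wells for no effect and unstimulated DMSO wells for full effect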
# HIF-2a inh: HIF-2a reporter inhibitors, primary screen, luminescence, 786-0 RCC cells; 360,000 tested, 0.72% active; inhibition, % at 18.8 µM; 786-0 RCC cells HIF-2a reporter, luciferase luminescence, overnight;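 active = inhibition of the luminescence signal of 40% or more relative to plate controls, in a single-dose primary screen at 18.75 µM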
# Peg3 promoter: Peg3 promoter-driven luciferase inhibitors, primary screen, cell-based, HeLa, luciferase luminescence | AID 588405, 2011 | 360,000 tested, 1.7% active | inhibition, % at 20 µM | HeLa PEG-Prom luciferase reporter, overnight;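 active = inhibition of at least 50% at 20 µM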
# MITF TRPM1 inh: inhibitors of MITF-dependent TRPM1 promoter reporter, primary screen, cell-based, SK-MEL-5, single point, luciferase | inhibition, % at 12.5 µM | 330,000 tested, 0.83% active | SK-MEL-5 TRPM1 promoter luciferase, 24 h | AID 488899, 2010;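 active = mean inhibition across replicates of 60% or more, whatever share of single replicates reaches that level; inconclusive = some that reach 60%, reason not given; inactive = mean inhibition across replicates below 60%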
# KKLEB tox: cytotoxicity in KKLEB CF airway cells, primary screen, cytotoxicity control for CF NF-kB inhibitor project, cell-based, uHTS, fluorescence assay plates; 360,000 tested, 0.36% active; AID 602141, 2011; KKLEB CF airway cells viability, ATPlite luminescence, overnight; stronger effect = lower value; cells stimulated with P. aeruginosa culture filtrate; activity change (cytotoxicity), % at 5 µM;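 active = corrected activity change at or below -50% at 5 µM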
# B2AR ag: beta2AR agonists driving receptor internalization, primary screen, cell-based, FAP fluorogen, flow cytometry; Beta-2 adrenergic receptor (Homo sapiens), P07550; Am2.2-beta2AR cells; response, % (concentration not given with the values); 340,000 tested, 0.43% active; AID 504454, 2011;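 active = response above a set limit, near 3 SD of response in nonfluorescent compounds, cut at about 42% in these data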
# Target sequence (P07550 whole entry, looked up): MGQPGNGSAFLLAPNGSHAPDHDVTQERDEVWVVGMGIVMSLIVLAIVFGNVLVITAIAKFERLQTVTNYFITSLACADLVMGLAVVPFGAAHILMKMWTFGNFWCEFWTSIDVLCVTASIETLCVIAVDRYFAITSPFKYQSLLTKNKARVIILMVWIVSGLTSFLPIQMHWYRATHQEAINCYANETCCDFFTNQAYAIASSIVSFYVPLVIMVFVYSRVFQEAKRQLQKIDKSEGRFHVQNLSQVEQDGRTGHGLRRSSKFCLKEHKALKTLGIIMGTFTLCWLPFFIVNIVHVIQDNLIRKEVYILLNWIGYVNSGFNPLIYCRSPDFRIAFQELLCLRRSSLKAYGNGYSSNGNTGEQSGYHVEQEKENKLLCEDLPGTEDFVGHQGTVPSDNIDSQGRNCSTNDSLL
# * = called active by the depositor; ? = inconclusive; · = no result shown.
SMILES,CF NFkB inh,HIF-2a inh,Peg3 promoter,MITF TRPM1 inh,KKLEB tox,B2AR ag
COc1ccc(-n2c(C)c(C(C)=O)c3cc(OC(C)=O)ccc32)cc1,83.3*,35.5,15.7,2.6,-10.9,3.5
COC(=O)C=C1CCC2C3CCC4=CC(=O)CCC4(C)C3C(=O)CC12C (stereo unspecified),2.0,3.0,3.3,-11.1,-13.2,93.7*
COc1ccccc1NC(=O)N(Cc1cccs1)Cc1cc2cc3c(cc2[nH]c1=O)OCO3,21.2,32.4,53.2*,30.7,-12.0,-6.2
O=C(N/N=C\c1cc(Br)ccc1O)c1ccc(S(=O)(=O)N2CCCCC2)cc1,21.9,14.3,28.7,74.3*,-18.7,5.9
COc1ccc(-c2coc3c(C(=O)Nc4cc(OC)c(OC)c(OC)c4)cccc23)c(C)c1,24.5,-10.6,33.8,·,-37.5,·
COc1cc2ccccc2cc1C(=O)O,-17.5,6.6,6.4,-10.9,-6.9,-0.8
CN(C)CCCN(C(=O)/C=C/c1cccs1)c1nc2ccc(F)cc2s1,45.1,6.3,-10.4,3.6,-29.6,27.0
Cc1cc(C)c2c(c1)/C(=N/Nc1ccc(S(N)(=O)=O)cc1[N+](=O)[O-])CCC2,21.7,8.1,61.2*,-10.4,-18.9,0.1
Cc1ccc(Nc2cc(C)nn2-c2nc(C)cc(=O)[nH]2)cc1,52.2*,40.3*,108.4*,98.4*,31.7,31.2
Cc1cc(NC(=O)C2CCCCC2)nc2c1c(=O)oc1ccccc12,-37.9,-11.8,50.9*,9.2,5.4,-5.8
COc1ccc(Cl)cc1C(=O)NCCN(C)C,-7.5,2.8,2.4,2.0,2.5,15.5
CN(C)CCN(Cc1ccco1)C(=O)c1cc2c(Cl)nc3ccccc3c2s1,-9.0,19.7,40.2,-7.8,-27.0,15.8
OC(CNCc1ccco1)Cn1c2ccc(Br)cc2c2cc(Br)ccc21 (stereo unspecified),17.1,-18.7,98.4*,3.5,-27.5,18.7
Cc1c(C(=O)NCc2cccc(C(F)(F)F)c2)sc(=O)n1Cc1ccccc1F,15.4,5.7,17.4,·,-12.4,·
C[C@@H]1CN([C@H](C)CO)C(=O)CCCn2cc(nn2)CO[C@H]1CN(C)C(=O)Nc1ccnc(N2CCOCC2)c1,-13.3,6.6,1.7,·,-1.2,·
O=C(N/N=C/c1ccc([N+](=O)[O-])o1)c1cc2ccccc2o1,-8.9,0.2,18.7,98.0*,7.6,5.2
O=C(CN1C(=O)c2ccccc2S1(=O)=O)c1ccccc1F,4.7,7.4,5.0,25.7,13.3,4.1
Cc1ccc(S(=O)(=O)NC(=NCc2ccccc2)c2ccc(F)cc2)cc1,13.8,25.7,51.0*,0.2,-8.5,1.4
Cc1ccc(S(=O)(=O)NCc2ccccc2)cc1C(=O)N1CCN(S(=O)(=O)c2ccccc2F)CC1,-6.7,2.7,9.7,·,-7.7,·
C[C@@H]1COC(=O)[C@H](Cc2ccc(F)cc2)CC/C=C/C[C@@H](CC(=O)N[C@@H](CO)Cc2ccccc2)C(=O)N1,-0.9,13.2,-4.4,-13.3,19.5,-8.0
O=C(NC1CCCC1)c1ccc(Cl)s1,-5.4,-30.9,-15.3,-7.2,19.2,3.7
COc1ccc(CN(C)S(=O)(=O)c2nnc(NC(=O)c3cccc(OC)c3)s2)cc1,-1.0,-2.0,29.1,7.9,-9.3,6.4
CCC1(c2ccccc2)ON(c2c(Br)cccc2Br)C1=O (stereo unspecified),23.5,32.6,73.0*,23.3,6.7,0.9
O=C(Cc1ccccc1)NNC(=O)Nc1cccc(Cl)c1,20.2,23.1,-0.5,-3.4,-3.3,-3.2
S=C(NCCc1ccccn1)Nc1ccc(Cl)c(Cl)c1,7.7,-33.3,-23.6,-12.2,-5.4,53.1*
SMILES,CF NFkB inh,HIF-2a inh,Peg3 promoter,MITF TRPM1 inh,KKLEB tox,B2AR ag
COc1ccc(C(O)(CCC(C)C)C(CN2CCOCC2)c2ccc(Cl)cc2)cc1 (stereo unspecified),14.2,3.6,38.0,14.7,-9.8,13.1
CN(Cc1ccco1)c1ncnc2ccc(-c3ccccc3Cl)cc12,9.6,4.4,16.5,17.1,9.6,1.1
Cc1ccc(NC(=O)CN(C)CC(=O)Nc2cccc(F)c2)cc1S(=O)(=O)N1CCCCCC1,-10.6,14.9,59.1*,10.1,-13.5,-5.7
O=C(c1ccncc1)N(c1ccc(N2CCOCC2)cc1)C(c1ccccc1)c1nc2ccccc2[nH]1 (stereo unspecified),-28.0,-274.6,-319.9,·,-5.3,·
COc1ccc(-c2cc3c(=O)n(CC(=O)NCCCN4CCC(Cc5ccccc5)CC4)ncn3n2)cc1,23.6,-5.8,96.0*,70.8*,-61.9*,14.4
O=C1C(=O)N(CCS(=O)(=O)c2ccccc2)c2ccc(Cl)cc21,-0.1,7.3,64.0*,5.1,-8.2,10.8
CCN(CC)c1ccc(NC2=C(Cl)C(=O)c3ccccc3C2=O)cc1,95.9*,96.4*,102.9*,91.9*,-93.0*,74.3*
COCCN(C(=O)COC(=O)C12CC3CC(CC(O)(C3)C1)C2)c1c(N)n(Cc2ccccc2)c(=O)[nH]c1=O,8.2,-5.4,-1.1,·,-9.2,·
COc1cccc(CNc2nc3cc(-c4cnn(Cc5ccccc5)c4)sc3c(=O)n2C)c1,20.7,-3.5,25.0,·,0.5,·
Clc1ccc(OCCCNCc2ccccc2)c(Br)c1,1.9,1.7,3.3,-5.0,0.4,-12.7
COc1cccc(NC(=O)/C=C/c2ccccc2[N+](=O)[O-])c1,-1.5,-235.7,-259.3,-52.1,-8.0,0.5
CCN(CC)CCNC(=O)c1c(C)n(-c2ccccc2)c2cc(Br)c(OC)cc12,16.5,22.3,65.5*,74.3*,-15.6,22.8
O=C1OC(CN(Cc2ccccc2)Cc2ccccc2)CN1N=Cc1ccc([N+](=O)[O-])o1 (stereo unspecified),-0.7,-15.9,13.7,82.0*,6.0,-4.3
CCN(CC)S(=O)(=O)c1ccc(C)c(NC(=O)CN(C)C)c1,-12.5,12.1,-8.0,-5.6,1.2,14.6
O=C(Cc1ccc(Cl)cc1)c1c[nH]c(C(=O)NCc2cccnc2)c1,31.4,21.1,102.4*,9.4,-43.7,0.5
Cc1cc2nc(-c3ccc(SCC(=O)Nc4nccs4)nc3)[nH]c2cc1C,57.8*,-155.2,14.3,74.1*,-59.2*,13.0
